Reference: PMC10726135, “HNF4α isoforms regulate the circadian balance between carbohydrate and lipid metabolism in the liver”
In all, about 18,000 sequences were measured (“log2 normalized intensity”: median about 0.36, highest 2% from about 7.3 on). For the sample, the highest values were picked, then their nearest neighbours and some sequences at random.

Target: T1, HNF4alpha8 (COS-7 nuclear extract) (Homo sapiens, UniProt P41235-5 1-452)
T1 sequence: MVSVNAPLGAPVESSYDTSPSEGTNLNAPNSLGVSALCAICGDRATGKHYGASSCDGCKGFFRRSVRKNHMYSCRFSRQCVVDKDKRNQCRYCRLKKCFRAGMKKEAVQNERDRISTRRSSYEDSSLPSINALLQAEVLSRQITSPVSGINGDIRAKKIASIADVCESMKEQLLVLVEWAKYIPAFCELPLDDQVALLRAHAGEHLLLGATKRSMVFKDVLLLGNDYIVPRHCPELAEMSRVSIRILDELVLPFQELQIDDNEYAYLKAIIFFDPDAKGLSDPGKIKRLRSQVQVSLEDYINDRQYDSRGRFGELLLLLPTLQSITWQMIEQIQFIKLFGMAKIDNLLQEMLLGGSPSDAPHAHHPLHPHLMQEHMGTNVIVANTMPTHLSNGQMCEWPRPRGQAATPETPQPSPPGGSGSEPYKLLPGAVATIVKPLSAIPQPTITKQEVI
Test: protein-binding microarray; COS-7 nuclear extract on double-stranded Agilent 4x180k PBM; binding buffer, salt, pH and temperature not given in the material; high values mean tight binding
Conditions: chain copies: 2; label: 3' end of strand 1 on the slide; dsDNA, one strand shown
How it was run: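 A custom Agilent SurePrint G3 4x180k array, spotted in quadruplicate with ~44,000 test sequences as ~60-nt oligonucleotides made double-stranded, was incubated with nuclear extracts. The extracts came from COS-7 cells transiently transfected by CaPO4 with a human HNF4α isoform expression vector. Bound HNF4α was imaged on an Agilent G2565CA scanner at 2-µm resolution, and the binding signal was taken as Agilent software's background-corrected, normalized gProcessedSignal.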

Sequence | binding signal [log2 normalized intensity]
ATGTTAGGCTGGAAAACTGGGCTGTTATTTGCCTAGGGAGATTAGAGTATCGGTCGA | 0.577
ATGTGGGGCGTGTGTTAGACTTTGGACCTGGCCTAGGGAGATTAGAGTATCGGTCGA | 9.77
TTTGTGATTACATTGAGTCCACTGAGATCAGCCTAGGGAGATTAGAGTATCGGTCGA | 1.91
TTAGGGAGGGGCCAGGACAAAGGTCCTGTGGCCTAGGGAGATTAGAGTATCGGTCGA | 2.51
GGCCAGGTGGGCTGCTCCCAGTGCCCTTTGGCCTAGGGAGATTAGAGTATCGGTCGA | 4.47
AGTGCGATGATCATGGCTCACTGCACCTTGGCCTAGGGAGATTAGAGTATCGGTCGA | 0.737
ACCTTTATCTGATCAGAAATGTTTGGAATTGCCTAGGGAGATTAGAGTATCGGTCGA | 1.84
CAATAAGCAATACATTGAACTTTGAACACCGCCTAGGGAGATTAGAGTATCGGTCGA | 7.99
TAGGTATGCCCCATGGTAAGAACTACAGTTGCCTAGGGAGATTAGAGTATCGGTCGA | 1.21
TCATTTCTGCTTGCAACCAAAGGAGTCCTGGCCTAGGGAGATTAGAGTATCGGTCGA | -0.447
AGAGTTAGGGCCTTGCTATGGAGTGGACTTGCCTAGGGAGATTAGAGTATCGGTCGA | 3.91
TGATAAGATTTATCTCTCCAAGGTACTGTGGCCTAGGGAGATTAGAGTATCGGTCGA | 0.189
CAGTTGACCTTTGAACACCACAAGTTTGAAGCCTAGGGAGATTAGAGTATCGGTCGA | 6.74
CGGTGAGGGATTGTTTAGGTACAAAGTCCAGCCTAGGGAGATTAGAGTATCGGTCGA | 8.89
AAAGATGTTTAAATAGTGATAATGGATGGCGCCTAGGGAGATTAGAGTATCGGTCGA | 0.702
CTTTGAAATGTCCTGAGTGATTGTAGTGTCGCCTAGGGAGATTAGAGTATCGGTCGA | 1.86
GTTGACCTTTAGTCTCTAGCCCCGCCCAGAGCCTAGGGAGATTAGAGTATCGGTCGA | 5.33
CCTCTGAAAACTTTTACTGGGAAGAGATAAGCCTAGGGAGATTAGAGTATCGGTCGA | -0.817
ATCTAAGCTGGACTTTGAACTTCATGTGTGGCCTAGGGAGATTAGAGTATCGGTCGA | 8.61
GGAATGAGCAGGAACCTTGTGGTGGTGAAAGCCTAGGGAGATTAGAGTATCGGTCGA | 0.216
GGGTCCTGGCAGCACCTGAAGAATTTGGACGCCTAGGGAGATTAGAGTATCGGTCGA | 1.76
GGTCAATGTGCACATTCGAAGTTTTGCTCCGCCTAGGGAGATTAGAGTATCGGTCGA | 1.65

Sequence | binding signal [log2 normalized intensity]
GGAGTGTGGGGTGGTGTCAGGAGTACAGGTGCCTAGGGAGATTAGAGTATCGGTCGA | 1.12
CTCCAACTGCTCCTCTTCAACTGATTCTTGGCCTAGGGAGATTAGAGTATCGGTCGA | -0.845
TGCAAGTTACCTTGGGGTCAAAGTACATCCGCCTAGGGAGATTAGAGTATCGGTCGA | 9.54
CACTGGCTCTGGGGTCAAAGTCCCCTGAGCGCCTAGGGAGATTAGAGTATCGGTCGA | 7.66
CCTCCTCTCTGGGTCAAAGGTCATCGCACCGCCTAGGGAGATTAGAGTATCGGTCGA | 8.5
TCTAACATTTTTGACCTTCAGCATCTTCAAGCCTAGGGAGATTAGAGTATCGGTCGA | 3.81
TGGACATTGGCCCTTTGACCTTTAATCAAGGCCTAGGGAGATTAGAGTATCGGTCGA | 7.21
AACTTTGTTTGAGTTCCAAAGTCCATGTTCGCCTAGGGAGATTAGAGTATCGGTCGA | 7.61
TCTTTACACCATTGCAAGGATTCCAAATTTGCCTAGGGAGATTAGAGTATCGGTCGA | 0.0367
TGAGACTTTGGACTTTTGAACTAAGGCTGGGCCTAGGGAGATTAGAGTATCGGTCGA | 5.5
TGCCCTTTGGCCCCCAGAGCCCCGTGTCTCGCCTAGGGAGATTAGAGTATCGGTCGA | 5.63
ATTCTCACCACTAGGAAACTGACCTTTGCTGCCTAGGGAGATTAGAGTATCGGTCGA | 6.07
CCTATGGTCTGTTCACTTGCCAAGCCTAGTGCCTAGGGAGATTAGAGTATCGGTCGA | -0.838
CTGGGATGAGATACCCATTCACATGACCTTGCCTAGGGAGATTAGAGTATCGGTCGA | 3.92
TCAGATAGCTTTAGCCGGACTTTGTCCTTTGCCTAGGGAGATTAGAGTATCGGTCGA | 8.54
GGTGTGAGAGGGCAAAGGTCACAGCATTAGGCCTAGGGAGATTAGAGTATCGGTCGA | 7.08
ACCCCACTTTGGTTCACCGCTCACTGCTCCGCCTAGGGAGATTAGAGTATCGGTCGA | -0.611
CTTTCCTGGTGCCTCCTTATCTCCCCAACTGCCTAGGGAGATTAGAGTATCGGTCGA | 3.48
ATCTTATCAGCAAGGGCATTTGCGTAGGCTGCCTAGGGAGATTAGAGTATCGGTCGA | -0.794
AAGACCCAAGGCGTATGAAGCTTTGACCCTGCCTAGGGAGATTAGAGTATCGGTCGA | 5.29
AGGGGCTATTTCTGACCTTTGCACCAGAGAGCCTAGGGAGATTAGAGTATCGGTCGA | 7.69
GGAGGAGACTTTGACCTCTGCTAGGTTTGGGCCTAGGGAGATTAGAGTATCGGTCGA | 5.5

Sequence | binding signal [log2 normalized intensity]
TGAGTATCCAAAGGTCAGTGACAAATGTCAGCCTAGGGAGATTAGAGTATCGGTCGA | 4.51
GAATTTGGACTTTGCACTAAAAGCCATGAGGCCTAGGGAGATTAGAGTATCGGTCGA | 6.28
CCCAGGGACTTTGGCCTTACTTGGCCTGTTGCCTAGGGAGATTAGAGTATCGGTCGA | 3.01
TATCTTCTTTCAGTGTTGACCTTTGAACATGCCTAGGGAGATTAGAGTATCGGTCGA | 9.23
CTGCGTAACTTACAGTGCACTTTGACCGCTGCCTAGGGAGATTAGAGTATCGGTCGA | 7.74
TCCTGATCTTTGACCTGGAGCATGACCCTTGCCTAGGGAGATTAGAGTATCGGTCGA | 5.6
TATCAGCTTTGAGACACCTGGCCAAGTACAGCCTAGGGAGATTAGAGTATCGGTCGA | -0.899
GGGGAGGGCATGGACTTTGGAATTAAGGAGGCCTAGGGAGATTAGAGTATCGGTCGA | 5.91
AGACTCAGCATGTCTTCTGACCTTTGGCAAGCCTAGGGAGATTAGAGTATCGGTCGA | 6.98
TGCCTTATCTGGTTCAAAGGTCATTTCTGCGCCTAGGGAGATTAGAGTATCGGTCGA | 7.61
GACCATCACCACTTCAAGCTTGGTATGCTTGCCTAGGGAGATTAGAGTATCGGTCGA | -0.696
GCCATCTGGTGGACTTTGCTCTGCTCATTTGCCTAGGGAGATTAGAGTATCGGTCGA | 7.25
ATGGCCAGCCTTTGGACTTTGAACTGCAACGCCTAGGGAGATTAGAGTATCGGTCGA | 10.1
AACAAAGGTCGGTGGTATGTGTGTGCTTTAGCCTAGGGAGATTAGAGTATCGGTCGA | 2.2
CTCTCCAAGCCAGAAAGATGTTTGCCCCAAGCCTAGGGAGATTAGAGTATCGGTCGA | 2.94
ACAGCGTTTTCCCATTCATGACATTGATTTGCCTAGGGAGATTAGAGTATCGGTCGA | 1.47
TTTTGCTCTGATCCTAGTCTTTGCCCCACTGCCTAGGGAGATTAGAGTATCGGTCGA | 3.94
CTGTGGTCATTAATTAACTTGTGTTCAGAGGCCTAGGGAGATTAGAGTATCGGTCGA | 1.07
TTCTGGTCAAAGGTCAATGAAGCTCTTGCTGCCTAGGGAGATTAGAGTATCGGTCGA | 6.15
GCCACATCCCCCACACCGAGATAGTAGAGAGCCTAGGGAGATTAGAGTATCGGTCGA | 3.27
AATTCCCTGCAAGGACAAAGGTCATGTTTTGCCTAGGGAGATTAGAGTATCGGTCGA | 7.11
TTGTTTAGGTACAAAGTCCATTGGAAGCCAGCCTAGGGAGATTAGAGTATCGGTCGA | 6.42

Sequence | binding signal [log2 normalized intensity]
TGACAACTGAATGTGACCTTTTGGACCACAGCCTAGGGAGATTAGAGTATCGGTCGA | 7.4
TTGGACTTTGTACATTCCAAATACGATAATGCCTAGGGAGATTAGAGTATCGGTCGA | 5.9
AATACTCCAGTCATTGTACAAACACATACCGCCTAGGGAGATTAGAGTATCGGTCGA | -0.533
ACTTAAAAGAAGCTACTAGCAAATCTGCCCGCCTAGGGAGATTAGAGTATCGGTCGA | -0.288
TTTTCCACCCTCCCCTCCCCCTCCTCCCCTGCCTAGGGAGATTAGAGTATCGGTCGA | 7.22
AGATCCATTGCATGTGCATTTCACAATAGGGCCTAGGGAGATTAGAGTATCGGTCGA | 0.639
CTGGCAGCACCTGAAGAATTTGGACTTTGCGCCTAGGGAGATTAGAGTATCGGTCGA | 8.33
GGTTAAAATTTATCTATTGGGTACAATGTTGCCTAGGGAGATTAGAGTATCGGTCGA | 2.37
GCTGACCTTTGGTCTAAACCTACTTAGATCGCCTAGGGAGATTAGAGTATCGGTCGA | 4.73
AATGGAGTTTGGTTTAAAGTTCAAGTCATAGCCTAGGGAGATTAGAGTATCGGTCGA | 2.74
CAGAGGCTTCCTCTTTGGTGCAAAGGTCAGGCCTAGGGAGATTAGAGTATCGGTCGA | 7.47
CAACAGGTGTTAAAATAACGACCTTTGGGCGCCTAGGGAGATTAGAGTATCGGTCGA | 6.57
GTTCAAACTTTATTTGATGATGAAGCAACAGCCTAGGGAGATTAGAGTATCGGTCGA | 0.662
AAGTTCATGGAAAGTTTCACTTTCTCTTATGCCTAGGGAGATTAGAGTATCGGTCGA | 0.0777
GCAGTTCCTGATCTTTGACCTGGAGCATGAGCCTAGGGAGATTAGAGTATCGGTCGA | 5.34
GTTTACTCATGTGGTCCTAAGACTGACCTTGCCTAGGGAGATTAGAGTATCGGTCGA | 4.61
TCTGGTGCCAAGGAGCCTCTGCAACCTTTGGCCTAGGGAGATTAGAGTATCGGTCGA | 3.43
ACTTTGACCTAGAAGCCAGGGACCAGGAAGGCCTAGGGAGATTAGAGTATCGGTCGA | -0.796
AATACTTGCCTAAGGTCAATGTCCTTTTTCGCCTAGGGAGATTAGAGTATCGGTCGA | 4.53
CTGGTTCTGCAAGGCAACTGACCTTTGGATGCCTAGGGAGATTAGAGTATCGGTCGA | 8.71
